The source of these data is PubChem BioAssay AID624309 (Sanford-Burnham Center for Chemical Genomics, 2012).

SMILES strings stand for the structures. In all, about 2,000 compounds went through this assay and about 260 (13%) were called active. These entries were drawn from the full list. Values without a mark were called inactive. Cut-off read from the data, not from the text of the source: active = inhibition mostly above about 42% (no sharp cut-off); inactive = mostly below about 42%.

The assay deals with Nicotinate mononucleotide adenylyltransferase NadD (Staphylococcus aureus N315). The assay can be described thus: S. aureus NadD enzyme activity blockers – biochemical, colorimetric, single concentration, confirmation (AID 624309). The following applies: purified S. aureus NadD, colorimetric enzyme assay; at 20 µM; stronger effect = higher value.
Turning to `CCOC(=O)c1ccccc1N1C(=O)C2Sc3[nH]c(=O)sc3C(/C=C/c3ccccc3)C2C1=O` (configuration not stated), the inhibition (commonly the change of the read-out against control, counted positive when it falls) is 57.6% (active).
Take `Cc1ccc(N2C(=O)C3N=NN(CC(=O)N4N=C(c5cccc6ccccc56)CC4c4ccccc4)C3C2=O)cc1` (configuration not stated): the inhibition is 33.1%.
Turning to `O=C(Nc1ccc(S(=O)(=O)Nc2nccs2)cc1)c1cc(-c2ccncc2)nc2ccccc12`, the inhibition was 44.5% (active).
Consider `COCCCn1c(=O)/c(=C/c2ccccc2OC(C)C)s/c1=C(\C#N)C(=O)Nc1ccc(C(=O)O)cc1`, for which the inhibition is 12.9%.
For `Cc1ccc(Cn2c(=N)c(S(=O)(=O)c3ccc(C)cc3)cc3c(=O)n4ccccc4nc32)cc1`, the inhibition was 20.4%.
Then `COc1ccc(C(=O)/C=C/c2ccc(-c3ccccc3)cc2)cc1CSCC(=O)O`, with 46.5%; and `Cc1ccc(C(=O)COC(=O)c2cccc(N3C(=O)c4c(C)nc5ccccc5c4C3=O)c2)cc1C`, with 0.6%.
With `NC(CSC(c1ccccc1)(c1ccccc1)c1ccc(-c2ccccc2)cc1)C(=O)O` (configuration not stated), the inhibition was 54.7% (active).
For `COc1ccc(C2=NN(C(=O)CSc3nc(=O)n4ccc(C)cc4n3)C(c3ccc(C)cc3)C2)cc1` (configuration not stated), the inhibition is 18.2%.
As to `O=C(COc1ccc(/C=N/NC(=O)c2ccc(O)cc2)cc1)Nc1ccc([N+](=O)[O-])cc1`, the inhibition is 15.9%.
Take `NC(=O)c1ccc(NC(=O)COC(=O)c2c3c(nc4ccccc24)/C(=C\c2ccc4c(c2)OCO4)CCC3)cc1`: the inhibition was 45.2%.
Then `Cc1cccc(NC(=O)c2sc3nc4c(c(-c5ccco5)c3c2N)CCC4)c1`, with 21.1%.
Under `CC(C)CC1C(=O)N(Cc2cn(Cc3ccco3)nn2)CCS(=O)(=O)N1Cc1ccc(-c2ccc(Cl)c(Cl)c2)cc1` (configuration not stated) stands 35%; under `Cc1cc(C)c2nc(-c3cccnc3)cc(C(=O)Nc3ccc(S(=O)(=O)Nc4onc(C)c4C)cc3)c2c1`, 64% (active).
Under `CCCCCCc1cc2cc(-c3nnc(-c4ccccc4)o3)c(=O)oc2cc1O` stands -1.61%; under `S=c1[nH]nc(Nc2ccccc2)s1`, 45.2%; under `COc1ccc(Cl)cc1C(=O)NNC(=S)NC(=O)/C=C/c1ccco1`, -2.56%.
On to `Cc1ccc(C(=O)Oc2coc(CSc3nnc(NC(=O)c4cccs4)s3)cc2=O)cc1C`, for which the inhibition was 13.8%.
Then `COc1ccc(NC(=O)/C(C#N)=C\c2cc(OC)c(OCc3ccc(C(=O)O)cc3)cc2Br)cc1`, with 11%.
With `Cc1nn2c(c1-c1ccccc1)N=C(c1ccco1)CC2c1ccccc1` (configuration not stated), the inhibition is 21.2%.
Under `Cc1ccc(-c2cc(C(=O)N/N=C/C=C/c3ccco3)c3ccccc3n2)cc1C` stands 4.81%.
`CS(=O)(=O)c1sc2nc(-c3ccccc3)cc(-c3ccccc3)c2c1N`: the inhibition is 1.76%.
Under `Cc1noc(/C=C/c2ccco2)c1S(=O)(=O)N1CCC(C(=O)N2CCc3ccccc32)CC1` stands 4.7%; under `Cc1ccc2nc(/C(C#N)=C\c3ccc(OC(=O)c4cccs4)cc3)[nH]c2c1`, 21%.
Then `O=C(COC(=O)c1cc(=O)[nH]c2ccccc12)Nc1nc(-c2cccc(Br)c2)cs1`, with 5.44%; and `O=C(NCC(=O)N1CCN(c2ccccc2O)CC1)c1ccc2ccccc2c1`, with 34.8%; and `c1ccc(-c2nccc(-c3ccc(-n4cnc5ccccc54)cc3)n2)nc1`, with 16.5%.
Then `S=c1[nH]nc(-c2cccs2)n1/N=C/c1cn(-c2ccccc2)nc1-c1ccc(Cl)cc1`, with 6.28%; and `COc1ccc(NS(=O)(=O)c2cc(NC(=O)CC(=O)c3ccc([N+](=O)[O-])cc3)ccc2C)cc1`, with 28.1%; and `COc1cccc(OCc2cc(/C=N/NC(=O)c3nc(Cl)c(Cl)c(N)c3Cl)ccc2OC)c1`, with 25.3%.
Take `Cc1ccc(Cc2cnc(NC(=O)/C(C#N)=C/c3ccc(-c4cccc([N+](=O)[O-])c4)o3)s2)cc1`: the inhibition was 5.75%.
Regarding `Cc1oc2c(C)c3oc(=O)c(CC(=O)N[C@@H](CC(C)C)C(=O)N[C@@H](Cc4ccccc4)C(=O)O)c(C)c3cc2c1C`, the inhibition is 43.8%.
As for `O=C(O)c1ccc(COCC(F)(F)F)cc1`, the inhibition was 10.3%.
Regarding `COc1ccc(-c2nc3cnccn3c2NC2CCCCC2)cc1-c1cccc(Cl)c1`, the inhibition was 18.8%.
As for `COc1ccc(-c2nn(-c3ccccc3)cc2/C=N/Nc2ccccn2)cc1OC`, the inhibition was 5.86%.
As for `Cc1ccc(Cn2c(C)nc3c(c2=O)c2nc4ccccc4nc2n3Cc2ccco2)cc1`, the inhibition is 11.8%.
For the compound `O=C(CSc1nnc(-c2cccnc2)n1Cc1ccco1)c1ccc(Cl)c(Cl)c1`, the inhibition was 32.6%.
As for `C[C@H](CO)N1C[C@H](C)[C@H](CN(C)C(=O)Nc2ccc(C(F)(F)F)cc2)Oc2c(NC(=O)c3ccncc3)cccc2C1=O`, the inhibition is 27.5%.
Regarding `CCC(NC(=O)c1cc(COc2ccc(F)c(F)c2)on1)c1ccncc1` (configuration not stated), the inhibition is 2.18%.
As to `Cc1cc(O)c(C(=O)/C=C/c2c(F)c(F)c(F)c(F)c2F)c(=O)o1`, the inhibition is 12.9%.
Then `CCCCCCC(=O)Nc1nc(C)c(-c2csc(Nc3cc(Cl)ccc3OC)n2)s1`, with 5.75%.
Consider `Cc1nc(N2CCN(c3ccccn3)CC2)c2c(C)c(C(=O)Nc3ccc(F)c(Cl)c3)sc2n1`, for which the inhibition is 3.33%.
Under `N#CC1=C(SCc2ccc(C#N)cc2)N=C(N)C(c2nc(-c3ccccc3)cs2)C12CCCCC2` (configuration not stated) stands 24.2%; under `COc1ccc(NS(=O)(=O)c2ccc(NC(=S)NC(=O)/C=C/c3ccc(C)cc3)cc2)nn1`, 58.1% (active); under `C=CC1=C(C(=O)O)N2C(=O)[C@@H](NC(=O)/C(=N/OCC(=O)O)c3csc(N)n3)[C@H]2SC1`, 95.8% (active).
On to `CCc1ccc(-n2c(=S)sc3c(=O)n(-c4ccccc4OC)c(=S)[nH]c32)cc1`, for which the inhibition was 5.54%.
Then `Cc1nn(-c2ccccc2)c(C)c1/C=N/NC(=O)CSc1nc2ccccc2c(=O)n1-c1ccccc1`, with 8.17%; and `CC(C)c1ccc2c(c1)c(SC(C)(C)C)c(CC(C)(C)C(=O)O)n2Cc1ccc(Cl)cc1`, with 28.1%.
On to `CCn1cc(C(=O)NCCCN2CCCCCC2)c(=O)c2cc(S(=O)(=O)N3CCc4ccccc4C3)ccc21`, for which the inhibition is -16.2%.
Then `CC(=O)Nc1ccc(Nc2cc(C)nc(Nc3ccc(NC(C)=O)cc3)n2)cc1`, with 9.22%; and `O=C(Nc1nnc(-c2ccccc2)o1)c1cc(-c2cccs2)nc2ccccc12`, with 55.5% (active); and `Cc1ccc(Nc2nc(-c3sc(NC(=O)c4ccccc4)nc3C)cs2)cc1`, with 38.5%.
Under `CCOc1ccc(NC(=O)c2ccc(NC(=O)COC(=O)c3ccc(NC(=O)CC#N)cc3)cc2)cc1` stands 15.8%; under `CCN(CC)C(=O)c1sc2nc(-c3ccccc3)ccc2c1N`, -11.1%.
Turning to `Cc1ccc(/C=C/C(=O)Nc2ccc([N+](=O)[O-])c(NC(=O)/C=C/c3ccc(C)o3)c2)o1`, the inhibition is 60.6% (active).
`CCOc1ccc2nc(/N=C/c3nc(-c4ccccc4)oc3O)sc2c1`: the inhibition is 5.96%.
As to `C/C(=N\NC(=O)CNc1cccc2ccccc12)c1ccc(Br)s1`, the inhibition was 8.07%.
For the compound `Cc1cc(C(=O)CSc2nc(N)cc(=O)[nH]2)c(C)n1CCc1ccc(Cl)cc1`, the inhibition was 21.5%.
As to `Cn1cncc1C#Cc1c(-c2ccsc2)sc2ccccc12`, the inhibition was 9.54%.
Turning to `CCOc1ccc(CCN2C(=S)N([C@@H](CC(C)C)CN3CCC[C@@H]3CN3C(=S)NC[C@@H]3Cc3ccc(O)cc3)C[C@@H]2Cc2ccc(O)cc2)cc1`, the inhibition is 29.1%.
Regarding `CCOc1ccc(-c2n[nH]c(=S)n2/N=C/c2cc3c(cc2[N+](=O)[O-])OCO3)cc1`, the inhibition was 4.81%.
For the compound `O=C(NC(Cc1c[nH]c2ccccc12)C(=O)N/N=C/c1ccc(Br)cc1)c1cccs1` (configuration not stated), the inhibition is 25.7%.
Turning to `Cc1cc2nc(-c3ccco3)c(Cc3cccc(F)c3)n2c(C)c1Br`, the inhibition is 22.4%.
Then `Cn1c2ccccc2c(=O)c2c(=O)n(Cc3ccco3)c(COc3ccccc3)nc21`, with 10.4%.
On to `NNc1cccc(C=Cc2ccccc2)cc1=O`, for which the inhibition is 39.5%.
For the compound `COc1ccc([N+](=O)[O-])cc1NC(=O)CC1SC(=Nc2cccc(C)c2C)N(/N=C(\C)c2ccc(C)cc2)C1=O` (configuration not stated), the inhibition is -2.98%.
Turning to `Cc1cc(N2C(=O)C(O)=C(C(=O)c3ccc(C)o3)C2c2ccc(OCc3ccccc3)cc2)no1` (configuration not stated), the inhibition is 51.4% (active).
Turning to `Cc1ccc(C(=O)NNC(=O)c2cc3cc4ccccc4nc3s2)cc1`, the inhibition was 65.5% (active).
Take `Nc1ccc2nc3c(=O)[nH]c(=S)[nH]c3nc2c1`: the inhibition was 72.4% (active).
Under `CCC(c1nnnn1Cc1ccco1)N(Cc1cc2cc(OC)ccc2[nH]c1=O)C1CCCCC1` (configuration not stated) stands 14.9%.
For `O=C(CSc1nc2ccccc2c(=O)[nH]1)Nc1nc(-c2ccc(Br)cc2)cs1`, the inhibition is 6.59%.
Then `O=C(Nc1ccc(NC(=O)c2cccs2)cc1)c1ccc2ccccc2c1`, with -0.66%.
For the compound `COc1cccc(-c2nn(-c3ccccc3)cc2/C=C(\C#N)C(=O)NCCCn2ccnc2)c1`, the inhibition was 2.7%.
Then `CC(C)(C)C(=O)Nc1ccc(C(=O)N/N=C/c2ccccc2OC(=O)c2ccc(Cl)cc2Cl)cc1`, with 0.49%.
Take `CCOC(=O)C1=C(C)Nc2sc(C(=O)c3ccc(Br)cc3)c(N)c2C1c1ccc(C(=O)OC)cc1` (configuration not stated): the inhibition is 8.7%.
Turning to `O=C(Cc1csc(Nc2nc(=S)[nH]c3ccccc23)n1)NCCCN1CCN(c2cccc(Cl)c2)CC1`, the inhibition was 33.7%.
As to `O=C(CSc1nc(Nc2ccccc2)nc(N2CCOCC2)n1)Nc1cc(Cl)ccc1O`, the inhibition is 43.2%.
